Compound activity deposited in PubChem BioAssay by National Center for Advancing Translational Sciences (NCATS).
NS1 function inh = influenza NS1 inhibition | Potency, µM (titrated, usually from 46.1 µM), without a hit: at the top dose activity, positive = more growth | actives 0.4% (n = 270,000); calls by dose curve; note: potency is the fitted concentration of half-maximal effect; actives are rising curves; nearly all actives have a fitted effect of over 50% in size
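Growth recovery, yeast-based: influenza A NS1 expressed in S. cerevisiae causes slow growth, and suppressors are detected by OD600. The parent strain without NS1 is used as positive control.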
Shiga inhibitor = Shiga toxin inhibition; Vero cells, Shiga toxin protein synthesis inhibition reporter; inhibition, % at 38.7 µM; actives 9.2% (n = 290,000); in the data active = inhibition mostly above about 28%, no sharp cut-off; inactive = mostly below about 43%; note: 0% is about no effect
Pf growth 48h = inhibits P. falciparum growth in the first generation, 48 h; Potency, µM (titrated, usually from 28.7 µM), for inactives: top-dose activity change, negative = inhibition, usual class: inhibitors; actives 5.9% (n = 310,000); AID 504832; P. falciparum luciferase growth in erythrocytes, 48 h; note: potency is the fitted concentration of half-maximal effect; % is set by controls: 0 for no effect and ±100 for the full control effect
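Read-out is firefly luciferase luminescence from an integrated reporter in P. falciparum, so falling signal marks reduced parasite growth. Infected erythrocytes were at 2% hematocrit and 0.1% parasitemia (final) in Albumax-supplemented RPMI 1640.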
SARS PLP yeast = SARS-CoV PLP inhibition in yeast | S. cerevisiae expressing SARS-CoV PLpro, growth rescue | Potency, µM (doses to about 32.9 µM), for the others: at the highest dose activity, positive = growth rescue, usual class: activators | actives 0.19% (n = 330,000) | AID 485353; calls by dose curve; note: potency is the fitted concentration of half-maximal effect; 0% is about no effect; nearly all actives have a fitted effect of over 55% in size
Pf growth 96h = P. falciparum growth inhibition at 96 hours; P. falciparum luciferase reporter growth, 96 h; actives 6.9% (n = 320,000); Potency, µM (series often up to 28.7 µM), for inactives: at the highest dose activity change, negative = inhibition, most hits filed as inhibitors; note: potency is the fitted concentration of half-maximal effect; % is set by controls: 0 for no effect and ±100 for the full control effect
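96 h incubation, 37 C, 5% CO2, of luciferase-reporter P. falciparum-infected RBCs (2% hematocrit, 0.05% parasitemia final) with test compounds; endpoint luminescence.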
Cycloheximide cs = counter-screen hit for Shiga toxin inhibitors, cycloheximide; cell reporter, cycloheximide protein synthesis inhibition counterscreen; max response, %; actives 12% (n = 300,000); in the data active = max response mostly above about 13%, no sharp cut-off; inactive = mostly below about 14%; note: read at 38.3 µM for the half of the compounds with a filed dose; 0% is about no effect
Active calls of the source: *; i = inactive; u = inconclusive; x = no result shown; + = active, no number; [ ] = another dose, or the depositor's remark. An excerpt weighted towards active compounds, which were near 21% of everything screened. Unless noted, calls come from the whole dose curve; as a rule, active = well fitted inhibition curve with a large enough effect; inconclusive = small, poorly fitted or top-dose-only effect, or another doubt; inactive = no such curve, though single readings can be large or run the other way.

SMILES	NS1 function inh	Shiga inhibitor	Pf growth 48h	SARS PLP yeast	Pf growth 96h	Cycloheximide cs
COc1ccc(C2c3c(ncn(CCCN4CCOCC4)c3=N)Oc3ccc4ccccc4c32)cc1OC (stereo unspecified)	2%	9	4.1µM*	1%	1.9µM*	-1
O=C(OCc1nc2ccccc2s1)c1ccco1	x	90*	118%	0%	u	36*
Cn1c(=N)n(CC(=O)c2cccs2)c2ccccc21	7%	149*	200%	3%	i	56*
COc1cccc(-c2nnc3sc(C4CCCCC4)nn23)c1	-114%	36	x	-12%	3%	16
CCN1C(=O)[C@H]2[C@@H](c3ccc(-c4cccc(Cl)c4)cc3)N[C@@](C)(C(=O)OC)[C@H]2C1=O	x	x	13µM*	1%	u	x
CCc1cccc(NC(=O)c2cc(S(=O)(=O)N(C)C)ccc2N2CCCC2)c1	x	-22	-13%	0%	u	-3
O=C(CNC(=O)c1ccc(Cl)cc1)NC(CO)c1ccccc1 (stereo unspecified)	1%	-6	-7%	-1%	9%	-2
COc1ccc(C(=O)N(C)Cc2ccccc2)cc1Br	-4%	10	2%	u	2%	5
COc1cc(-c2cc(N)n(S(=O)(=O)c3ccc(F)cc3)n2)cc(OC)c1OC	6%	-7	x	2%	22%	-4
Cc1cc(=O)oc2cc(NC(=O)c3ccccc3Cl)ccc12	2%	86*	131%	-2%	137%	40*
COc1ccc(C(=O)Nc2cc(Cl)ccc2-n2cncn2)c(OC)c1OC	x	x	u	-5%	u	x
COc1cc(O)ccc1C(=O)CCc1ccc(O)cc1	18%	16	u	-7%	u	12*
CCN1C(=O)[C@H]2[C@@H](c3ccc(C)cc3)N3C(=O)N(c4cccc(Cl)c4)C(=O)[C@@]3(CC(C)C)[C@H]2C1=O	x	x	u	-4%	8.3µM*	x
Cc1nc2ccc(N)cc2c(=O)n1Cc1ccc(Cl)cc1	-3%	25	14%	22%	53%	18
O=C1CCN(CCc2ccccc2)CCN1[C@H](COc1ccccc1)Cc1ccccc1	-45%	4	u	-5%	3.3µM*	-2
COc1ccc(NC(=O)c2sccc2C)cn1	x	89*	i	-2%	175%	43*
CN(Cc1c(F)cccc1Cl)C(=O)c1ccc(NS(=O)(=O)c2ccc3[nH]c(=O)[nH]c3c2)cc1	x	x	13%	1%	u	x
O=C(CCS(=O)(=O)c1ccc(Br)s1)NC1CCCC1	2%	-7	x	5%	-52%	11
O=C(CC1C(=O)N(Cc2ccccc2)C(=S)N1CCN1CCOCC1)Nc1ccc(F)cc1 (stereo unspecified)	4%	-9	1.9µM*	1%	-8%	8
CSCC[C@H](NC(=O)[C@@H]1Cc2c([nH]c3ccccc23)C2c3ccccc3C(=O)N21)C(=O)NCC1CCCO1 (stereo partly specified)	-1%	-2	u	2%	9.3µM*	2
CCOc1ccc2[nH]c(=O)c(C(c3nnnn3CC3CCCO3)N3CCc4ccccc4C3)cc2c1 (stereo unspecified)	-2%	-12	10µM*	u	-14%	-4
O=C(Nc1ccc(Br)cc1Cl)c1cnccn1	2%	30	29%	-1%	x	19*
Cc1ccc2c(c1)NC(=O)c1cccnc1N2	-13%	97	215%	0%	i	51*
COc1ccc(NC(=O)CSc2nnc(C)s2)cc1S(=O)(=O)N1CCOCC1	x	x	-18%	-7%	10µM*	x
COC(=O)C1=CNC=C(C(=O)OC)C1c1cccc2ccccc12	0%	-4	12µM*	-1%	6%	7
SMILES	NS1 function inh	Shiga inhibitor	Pf growth 48h	SARS PLP yeast	Pf growth 96h	Cycloheximide cs
COc1ccc(NC(=O)CCS(=O)(=O)c2ccc3c(c2)CCCN3C(C)=O)cc1Cl	3%	-16	x	-2%	43%	-4
Cc1cccc(NC(=O)CSc2cccc3cccnc23)c1C	-34%	x	2%	-4%	u	-3
Cc1ccc(S(=O)(=O)NCC(=O)N(CC(=O)NCC2CCCO2)Cc2ccc(Cl)cc2)cc1 (stereo unspecified)	-12%	-11	-12%	2%	-18%	6
O=C(C[n+]1ccccc1)c1ccc(-c2ccccc2)cc1	x	-8	30%	-2%	10%	-11
CCOC(=O)Cn1nnnc1C(CC)N(Cc1cccs1)Cc1cc2cc(C)ccc2[nH]c1=O (stereo unspecified)	-8%	-10	x	5%	37%	-3
CCCCn1c(N)c(N(CC)C(=O)CSc2nnc(-c3ccco3)n2CC)c(=O)[nH]c1=O	x	x	4%	2%	0%	x
